TRb SRC2 PPI – disrupts binding of human TR beta to SRC2; Potency, µM (highest dose often 106 µM), for inactives: at the top dose activity change, negative = inhibition, hits mostly inhibitors; 280,000 compounds, 0.065% hits; TRbeta-SRC2 peptide binding, fluorescence polarization; receptor liganded with 1 µM T3; P10828;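 further: potency means the concentration at half of the fitted maximal effect; plate controls were bound peptide for no effect and peptide without receptor for full effect; nearly all actives have a fitted effect of over 50% in size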
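Polarization signal, normalized between peptide-alone and full complex controls, measured compound effects on T3-liganded human TRb LBD (0.6 uM) binding 20 nM Texas Red SRC2 peptide after 5 hr.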
TexasRed fluor – alters Texas Red total fluorescence, flagging assay interference; AID 1479; 280,000 compounds, 0.29% hits; Potency, µM (top dose mostly 106 µM), for inactives: at the highest dose fluorescence change, negative = quenching; TRb/SRC2 Texas Red total fluorescence interference; active means well fitted curve in either direction with a large enough effect; inconclusive means small, poorly fitted or top-dose-only effect; further: potency means the concentration at half of the fitted maximal effect; on the % scale 0 is the no-effect control and ±100 the full control effect
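Human TRb ligand-binding domain at 0.6 uM with 20 nM Texas Red SRC2 peptide in Tris buffer containing 1 uM T3 and 5% DMSO, incubated with compound 5 h at ambient temperature. Total fluorescence (555/632 nm) calculated as parallel + 2 × perpendicular.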
HTT ATP protect – cytoprotection in Huntington HTT-Q103 PC12 cell model. PC12 HTT-Q103 induced, cytoprotection, ATP luminescence, 40 h. Potency, µM (doses to about 56.4 µM), for inactives: cytoprotection (ATP increase), actives largely listed as activators. 230,000 compounds, 0.14% hits. AID 1471; further: potency means the concentration at half of the fitted maximal effect; % of control where 0% means no effect; nearly all actives have a fitted effect of over 45% in size
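Huntington model: PC12 line, ecdysone-inducible HTTQ103 exon1–GFP, tebufenozide 100 nM. Test articles in a dose series. Endpoint luminescence from cellular ATP.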
KDM4E inh – inhibitors of human JMJD2E histone demethylase; B2RXH2; JMJD2E catalytic domain, FDH-coupled NADH fluorescence (FDH is formaldehyde dehydrogenase); Potency, µM (titrated, usually from 57.1 µM), inactives show top-dose activity change, negative = inhibition, actives largely listed as inhibitors; 230,000 compounds, 1.6% hits; active means well fitted inhibition curve with a large enough effect, not every such curve was filed as active; inconclusive means small, poorly fitted or top-dose-only effect, or another doubt; inactive means no such curve, though single readings can be large or run the other way;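 further: potency means the concentration at half of the fitted maximal effect; 0% = wells with enzyme and -100% = buffer wells without enzyme; nearly all actives have a fitted effect of over 50% in size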
Target sequence (B2RXH2 1-337 limits assumed): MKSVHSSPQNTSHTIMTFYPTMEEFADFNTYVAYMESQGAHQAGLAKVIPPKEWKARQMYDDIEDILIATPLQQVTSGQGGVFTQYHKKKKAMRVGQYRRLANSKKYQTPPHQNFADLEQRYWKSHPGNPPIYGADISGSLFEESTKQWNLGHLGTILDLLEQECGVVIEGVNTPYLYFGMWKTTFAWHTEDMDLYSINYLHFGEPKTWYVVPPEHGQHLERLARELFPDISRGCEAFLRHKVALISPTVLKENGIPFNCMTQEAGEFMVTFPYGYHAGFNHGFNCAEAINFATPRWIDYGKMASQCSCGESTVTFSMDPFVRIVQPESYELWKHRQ
Coupling enz – inhibits coupling enzyme system, counter-screen for aldolase hits. coupling enzyme system counterscreen, AmpLite Red fluorescence. 290,000 compounds, 0.67% hits. activity change, negative = inhibition, % at 58.2 µM, hits read low. AID 2472; in the data active means activity change below about -30%; further: on the % scale 0 is the no-effect control and ±100 the full control effect
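Compounds tested against the coupling enzymes alone at 57.5 uM final; readout was AmpLite Red fluorescence (525/598 nm) after 20 min at RT.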
HTT aggregate – reduces HttQ103-GFP aggregates in PC12 cells | 220,000 compounds, 1.1% hits | Potency, µM (highest dose often 46.1 µM), inactives show at the top dose activity change, negative = inhibition, hits mostly inhibitors | AID 1688 | PC12 HttQ103-GFP aggregates, Acumen cytometry, 40 h; further: potency means the concentration at half of the fitted maximal effect; on the % scale 0 is the no-effect control and ±100 the full control effect; nearly all actives have a fitted effect of over 60% in size
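Multiplexed with ATP-based cell death, this channel scores GFP aggregates in PC12 cells expressing inducible HTTex1-Q103-GFP. Induction used 100 nM tebufenozide; compounds were tested in concentration series.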
* = called active by the depositor; ? = inconclusive; · = not tested or not shown; [ ] = remark or other dose. Only some compounds are listed: those with a hit (about 2% of all), similar ones and a draw of the others. Unless noted, the call rests on the fitted dose curve; in most records, active means well fitted curve in the direction sought with a large enough effect; inconclusive means small, poorly fitted or top-dose-only effect, or another doubt; inactive means no such curve, though single readings can be large; an effect the other way counts as inactive or inconclusive.

SMILES	TRb SRC2 PPI	TexasRed fluor	HTT ATP protect	KDM4E inh	Coupling enz	HTT aggregate
Cc1ccc(-n2nc3c(=O)n(CCCC(=O)NCCc4ccccc4Cl)nc(C)c3c2C)cc1	2%	-1%	·	·	·	·
COc1cccc(NC(=S)NNC(=O)C(C)n2nc(C)c([N+](=O)[O-])c2C)c1 (centres undefined)	3%	2%	-16%	12%	-1	-8%
Cc1ccc(-c2csc(NC(=O)c3ccc(Br)cc3)c2C(=O)O)cc1	·	·	·	·	-30*	·
CCOc1ccc(C(=O)c2ccc(OC)c(O)c2O)cc1	2%	-1%	5%	25µM*	-24	·
CCOC(=O)c1nn(-c2ccccc2)c(=O)c2c(N)scc12	4%	-8%	-10%[10 µM]	?	-45*	3%
Cc1cc(Cl)ccc1OCCCC(=O)N/N=C/c1cccc([N+](=O)[O-])c1	3%	0%	-2%[10 µM]	4%	-36*	17%
O=C(/C(=N/N=C/c1ccc(O)c(O)c1O)c1ccccc1)c1ccccc1	0%	-1%	17%[0.074 µM]	1%	-40*	-13%
CC(=O)CC(=O)Nc1ccc(C)cc1C	5%[201 µM]	-10%[201 µM]	·	·	·	·
N#CC1=C(SCC(=O)NC2CC2)NC(=O)C(C#N)C12CCCCC2 (centres undefined)	6%	2%	-5%	2%	3	-13%
C[N+](C)(C)CCCCCC[N+](C)(C)C	-3%	-1%	?	6%	8	-10%
COc1ccc(/C=C2\CCn3c2nc2cc(C(=O)O)ccc2c3=O)cc1O	?	0.32µM*[quencher]	-19%[10 µM]	4%	-11	-6%
Cc1ccc(S(=O)(=O)N2CCN(CC(=O)N/N=C/c3ccc(C)o3)CC2)cc1	7%	1%	15%[10 µM]	4%	2	-13%
Cc1ccc2c3c1C1(C(=O)N3C(C)(C)CC2C)C(C#N)=C(N)Oc2cc(O)ccc21 (centres undefined)	-1%	1%	-2%	-1%	0	8%
c1ccc(-c2ccc(-c3ccccc3)cc2)cc1	5%[201 µM]	1%[201 µM]	·	·	·	·
CCOc1ccc(S(=O)(=O)Nc2ccccc2C(=O)Nc2ccccc2N2CCOCC2)cc1	-11%	-5%	-9%[10 µM]	?	4	12%
CC(=O)Nc1ccc2cc3ccc(NC(C)=O)cc3nc2c1	-4%	-11%	-2%[10 µM]	?	-33*	-24%[9.22 µM]
COc1ccc(-c2nc(S(=O)(=O)c3ccc(Cl)cc3)c(N3CCCCCC3)o2)cc1	-4%	-2%	·	·	·	·
COc1cccc(-n2c(SCc3cc(=O)oc4cc(O)c(O)cc34)nc3ccccc3c2=O)c1	6%	-29%	13%[10 µM]	13µM*	7	27%
CCOc1ccc(-c2cc(NC(=O)c3ccccc3)c(C(=O)OC)s2)cc1	-6%	-2%	·	·	·	·
COc1ccc(C(=O)NNC(=S)NC(=O)c2ccc(OC)cc2)cc1	·	·	·	·	11	·
O=c1c(Cc2ccc(Cl)cc2)c(O)ccn1Cc1cccc(Cl)c1	-4%	2%	-12%[10 µM]	-7%	5	-32%
CCNc1ncc2nc(-c3cccs3)c(=O)n(Cc3ccc(F)cc3)c2n1	·	·	-1%	·	1	·
CC(C)(C)c1ccc(S(=O)(=O)/N=C2\C=C(NS(=O)(=O)c3ccccc3)C(=O)c3ccccc32)cc1	·	·	·	·	-35*	·
Nc1ccccc1S(=O)(=O)Nc1cccc2cccnc12	-6%	2%	·	·	-48*	·
CCOC(=O)c1c(Nc2ccc(C)cc2)nnc(-c2ccccc2)c1-c1ccccc1	12%	-3%	·	·	·	·
CC(=O)NC(=S)Nc1ccc([N+](=O)[O-])cc1C	4%	-1%	11µM*	7%	3	?
Cc1ccc(CCNC(=O)CCCn2c(=O)c3cccn3c3ccc(F)cc32)cc1	6%	-23%	·	·	·	·
CCOC(=O)CCc1c(C)c2ccc(O)cc2oc1=O	-3%	0%	-9%[0.074 µM]	?	-39*	-8%
